Consider 75 molecules from PubChem BioAssay AID1981 (Southern Research Specialized Biocontainment Screening …, 2009).

Each structure is given as a SMILES string. The whole screen tested about 2,200 compounds, of which about 480 (22%) were called active. The rule behind the calls is not given here. The list is a sample of the results. Entries with a potency or affinity are not part of this list.

The test in a line: S. Typhimurium GFP fluorescence modified counterscreen for PhoP regulon inhibitor project dose response (AID 1981). As to conditions: 4 h; series mostly up to 150 µM. In general terms: A counterscreen serves to expose hits that act by an unwanted route or on another target.
Turning to `Cc1cc(C)[n+](C2C3CC4CC(C3)CC2C4)o1` (stereo not given), the molecule was classed as inactive.

As for `Cc1cccc(-n2c(N)cc(=O)[nH]c2=S)c1C`, the molecule was called inactive.

With `CCOC(=O)c1c(N)ssc1=S`, the result was inactive.

With `CCOC(=O)c1ccc2c(c1)C(=O)N(C1CCCCC1)C2=O`, the molecule was classed as inactive.

Turning to `O=C(OCCN1C(=O)c2ccccc2C1=O)c1ccc(S(=O)(=O)N2CCCCCC2)cc1`, the outcome was inactive.

In the case of `O=C1c2ccccc2NC(c2ccc(-c3cccc(Cl)c3)o2)N1O` (stereo not given), the molecule was called inactive.

For the molecule `COc1cccc(C2Nc3ccccc3C(=O)N2O)c1O` (stereo not given), the molecule was classed as inactive.

In the case of `Cc1ccc([N+](=O)[O-])cc1NC(=O)CN(C(=O)c1ccc(Cl)cc1)C1CCCCC1`, the molecule was called inactive.

Take `Cc1cc(NC(=O)c2ccccc2-c2ccccc2)ccc1Br`: the molecule was classed as inactive.

On to `CN1c2ccccc2C(=O)NC1c1ccc([N+](=O)[O-])s1` (stereo not given), for which the call was inactive.

As to `CCN(CC)Cc1c[nH]c2c(C(=O)OC)cccc12`, the outcome was inactive.

For the molecule `O=C(C1CCN(C2CC(=O)N(Cc3ccccc3)C2=O)CC1)N1CCCCCC1` (stereo not given), the call was inactive.

As to `N#Cc1c(N)n[nH]c1-c1cc2c([nH]1)CCCC2`, the molecule was called inactive.

As to `O=C(NCc1ccco1)c1c2c(nc3ccccc13)CCC2`, the molecule was classed as inactive.

Turning to `Cc1[nH]c2ccccc2c1C(=O)CN1CCSCC1`, the molecule was called inactive.

`c1ccc(C2CNCc3c2ccc2ccccc32)cc1` (stereo not given): the call was inactive.

Turning to `CCOc1ccc(CSC(CC(=O)O)C(=O)O)cc1` (stereo not given), the molecule was called inactive.

`O=C(CCN1C(=O)c2ccccc2S1(=O)=O)Nc1ccc2c(c1)OCCO2`: the molecule was called inactive.

With `CCOC(=O)c1cc2ccc(OC)c(OC)c2c(=O)s1`, the molecule was called inactive.

As to `COc1cccc(NC(=O)CNC(=O)c2cccs2)c1`, the outcome was inactive.

Consider `Cc1ccccc1Cn1nc(C)c(NC(=O)c2noc3c2CCc2ccccc2-3)c1C`, for which the molecule was classed as inactive.

Consider `O=C1C(c2ccc(F)cc2)N(Cc2ccc3c(c2)OCO3)C(=O)CN1C1CCCCCC1` (stereo not given), for which the result was inactive.

As to `COc1ccc(NC2=NC3(CCCCC3)N=C(N)N2)cc1`, the result was inactive.

For `CCOC(=O)c1c(C)[nH]c(C)c1C(=O)CSc1ncccn1`, the molecule was classed as inactive.

Regarding `Cc1cccn2cc(CSc3nnc(Nc4ccc(C(C)C)cc4)s3)nc12`, the outcome was inactive.

As to `CC1CCN(C(=O)c2ccc3c(c2NCCO)C(=O)c2ccccc2C3=O)CC1`, the result was inactive.

Regarding `CSc1nsc(SCC(=O)Nc2ccc(C(C)=O)cc2)n1`, the result was inactive.

In the case of `CN(C(=O)/C=C/c1ccccc1)C1CCS(=O)(=O)C1` (stereo not given), the result was inactive.

Consider `Cc1cc(C)nc(N(C#N)C(C)C(=O)N(C)C)n1` (stereo not given), for which the molecule was called inactive.

Take `Cc1c(C)n(Cc2ccccc2)c2ncnc(N)c12`: the molecule was called inactive.

Consider `O=c1[nH]c(CN2CC=C(c3ccccc3)CC2)nc2cc(C(F)(F)F)ccc12`, for which the call was inactive.

As for `COc1ccc(Nc2nc(-c3cccc([N+](=O)[O-])c3)nc3ccccc23)cc1`, the call was inactive.

`COc1ccccc1Nc1nc(NCc2ccco2)c2ccccc2n1`: the call was inactive.

As for `BrC(=C\c1ccccc1)/C=N/N1CCN(c2ccccn2)CC1`, the molecule was classed as inactive.

As for `C/C(CC(=O)Nc1ccc(Cl)c(C(F)(F)F)c1)=N\NC(=O)c1cccc(O)c1`, the call was inactive.

Regarding `N=c1n(Cc2ccc(Cl)cc2)c2ccccc2n1CC(O)c1ccco1` (stereo not given), the call was inactive.

Consider `N=c1n(CCO)c2ccccc2n1Cc1ccc(Cl)cc1`, for which the call was inactive.

With `C#CCN1C(=O)C(O)(CC(=O)c2ccc(OC)c(OC)c2)c2ccccc21` (stereo not given), the outcome was inactive.

Consider `CCCCCCCCOC(=O)C1=C(C)Nc2nnnn2C1c1cccs1` (stereo not given), for which the outcome was inactive.

As for `COc1ccc(Oc2ccccc2/C=N/O)cc1`, the call was inactive.

Regarding `CCNC(=S)NNC(=O)c1ccc(OC(F)F)cc1`, the result was inactive.

In the case of `COC(=O)c1ccc(COC(=O)c2ccccn2)cc1`, the outcome was inactive.

As for `CC(C)NC(=O)CSc1nc(N)c(NC(=O)c2ccccc2F)c(=O)[nH]1`, the molecule was classed as inactive.

On to `Cc1cc(C)c2c(=O)[nH]c(SCC(=O)Nc3ccc(N(C)C)cc3)nc2n1`, for which the outcome was inactive.

For `CCOC(=O)C1=C(C)NC(=S)NC1c1ccc(OC(=O)c2ccco2)cc1` (stereo not given), the molecule was called inactive.

Consider `COc1ccc(NC2=NC(=S)N(c3cccc(C)c3)C23CCCCC3)cc1`, for which the call was inactive.

In the case of `O=C(O)/C=C/C(=O)Nc1cccc(C(F)(F)F)c1`, the molecule was called inactive.

In the case of `Cc1cccc(NC(=O)c2ccc(Cn3cc(C(F)(F)F)ccc3=O)cc2)c1`, the call was inactive.

Turning to `CN(C)CC(C(=O)c1ccccc1)c1ccccc1` (stereo not given), the outcome was inactive.

In the case of `Cc1ccc(C(=O)NCc2ccc(Cl)cc2)o1`, the molecule was called inactive.

As for `Cc1ccc(C(=O)Nc2ccc3c(c2)OCO3)o1`, the molecule was called inactive.

For the molecule `O=C(NC(c1ccc(Cl)cc1)c1c(O)ccc2ccccc12)c1ccccc1` (stereo not given), the outcome was inactive.

Regarding `Cc1ccc2cccnc2c1NC(=S)NC(=O)c1ccccc1`, the call was inactive.

Regarding `CCCCCn1c(C(C)NC(=O)CCC)nc2ccccc21` (stereo not given), the result was inactive.

Consider `O=C(CCc1ccccc1)Nc1nc2ccc(S(=O)(=O)N3CCOCC3)cc2s1`, for which the molecule was classed as inactive.

As to `Cc1nc(SCC(=O)NC(C)c2ccccc2)c2oc3ccccc3c2n1` (stereo not given), the call was inactive.

As to `CCCN(CCC)CCCNS(=O)(=O)c1ccc2c(c1)oc(=O)n2C`, the result was inactive.

`NC(=O)c1ccccc1NC(=O)/C=C/C(=O)O`: the call was inactive.

With `O=C(/C=C/c1ccccc1)N1CCN(c2c(Cl)cccc2[N+](=O)[O-])CC1`, the outcome was inactive.

Turning to `C=CCn1c(C)cc(C(=O)CSc2nc(N)cc(N)n2)c1C`, the call was inactive.

With `Clc1ccc(Nc2ncnc3c2cnn3-c2ccccc2)cc1`, the call was inactive.

As for `CCCNC(=O)CN(C1CCCCC1)S(C)(=O)=O`, the molecule was classed as inactive.

In the case of `CCCCC(=O)NCCNC(=O)c1cc(OCC(F)(F)F)ccc1OCC(F)(F)F`, the outcome was inactive.

Consider `Cn1c(COc2ccccc2)nnc1SCc1nc2ccccc2[nH]1`, for which the outcome was inactive.

In the case of `Cc1ccc(C)c(/C=C/C(=O)c2ccccc(=O)c2O)c1`, the outcome was inactive.

Take `COc1ccc(C2=Nc3nc(-c4ccccc4)cn3C(c3ccc(OC)cc3)C2)cc1` (stereo not given): the molecule was called inactive.

Turning to `N/C(=N\OC(=O)N1c2ccccc2Sc2ccccc21)c1ccccc1`, the molecule was called inactive.

For the molecule `CCc1nn2cc(C(=O)c3cc(Cl)ccc3O)cnc2c1-c1ccc(F)cc1`, the outcome was inactive.

In the case of `CCN(C(C)=O)c1nc(CSc2nnc(NC(C)C)s2)cs1`, the outcome was inactive.

As for `CC1CCC(NC(=O)C2c3ccccc3C(=O)N2Cc2cccs2)CC1` (stereo not given), the result was inactive.

As to `Cn1ncc(Br)c1C(=O)NCc1cccs1`, the molecule was called inactive.

As for `O=C(CSc1nnc(-c2ccc(Br)cc2)o1)Nc1cccc2ccccc12`, the result was inactive.

Turning to `O=C(CNc1ccccc1)Nc1ccc(F)cc1`, the molecule was called inactive.

As for `O=C(Oc1c(Br)cc([N+](=O)[O-])cc1Br)c1cccnc1`, the call was inactive.

As to `O=C(Nc1ccc(F)cc1)c1ccccc1F`, the call was inactive.
